The panel holds about 79,000 compounds, 15% with a hit somewhere; the sample as a whole holds those more often. Activity calls are given as the source filed them. Cut-off read from the data, not from the text of the source: active = growth inhibition above about 70%; inactive = the rest.
Assay: NCI Yeast Anticancer Drug Screen. Data for the mec2-1 strain (AID 157)
Conditions: S. cerevisiae mec2-1 strain, stronger effect = higher value
Protocol: Growth inhibition of yeast strains with defined genetic alterations is measured as a screen for potential anti-cancer activity. Selected strains with alterations in DNA damage repair or cell cycle control were exposed to compounds and growth inhibition was measured relative to vehicle treated controls. The strain used in this assay is mec2-1

[1] = at 5.0 µM (retest, dose inferred, filed as 0.5)
[2] = at 50.0 µM (retest, dose inferred, filed as 5.0)

Measured: growth inhibition

S=c1nc(Cl)cc2[nH]c(Cl)cn12
active: at 50.0 µM 82.5% | at 100.0 µM 80%
inactive: at 1.2 µM 3% | at 3.7 µM 4% | [1] -46% | at 11.0 µM 13% | at 33.0 µM 24% | [2] -8%

Cc1cc(O)c2c(c1)C(=O)C=C(Br)C2=O
active: at 11.0 µM 94% | at 33.0 µM 99% | at 100.0 µM 98%
inactive: at 1.2 µM 40% | at 3.7 µM 67%

NC(N)=N/N=C/c1cc(Cl)cc(Cl)c1O
inactive: at 1.2 µM -29% | at 3.7 µM -18% | at 11.0 µM -21% | at 33.0 µM 23% | at 50.0 µM 61.9%
active: [1] 73% | [2] 96% | at 100.0 µM 98%

CCOP1(=O)C=C(Sc2ccc([N+](=O)[O-])cc2[N+](=O)[O-])C(C)(C)O1 (stereo not given)
inactive: at 1.2 µM 7% | at 3.7 µM 12% | [1] 27% | at 11.0 µM 18% | at 33.0 µM 41% | [2] 41% | at 50.0 µM 8.65%
active: at 100.0 µM 87%

C/C(=N\NC(=S)NNC(=S)N(C)c1ccccc1)c1ccccn1
active: at 11.0 µM 98% | at 33.0 µM 99% | [2] 99% | at 50.0 µM 90.5% | at 100.0 µM 82%
inactive: at 1.2 µM 18% | at 3.7 µM 25% | [1] 10%

O=C1C=CC(=O)N1c1ccc(I)cc1
active: at 11.0 µM 99% | at 33.0 µM 99% | at 50.0 µM 93.7% | at 100.0 µM 100%
inactive: at 1.2 µM 12% | at 3.7 µM 41% | [1] 31% | [2] 65%

From PubChem BioAssay (NCI)
